# How the values were obtained:
# Assay in all cases: PBM binding z-score (relative to random genomic background probes); higher = stronger binding; sequences stand for … in GC…GCGATTGACAGCGTAGAATGAAGG
# [1] = system: PPARg:RXRa DBDmut IVT, anti-RXR (DBD mutation: RXRa K156A/R161A, NR concentration 270 nM, RXRa partner concentration 90 nM)
# Procedure, shortened: (§1)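 On custom Agilent 4×180K arrays, double-stranded probes with 34-nt variable regions carried direct-repeat seeds, single-nucleotide variants, half-site ablations or random human genomic background. Ligand-free nuclear receptor dimers were applied for 1 h, and binding was read with antibodies against each partner (one per run). Binding z-scores come from regression-normalized fluorescence, with the random background probes as reference.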
# [2] = system: PPARg:RXRa IVT, anti-PPARg (NR concentration 270 nM, RXRa partner concentration 90 nM)
# Procedure, shortened: as §1
# [3] = system: PPARg DBDmut:RXRa IVT, anti-PPARg (DBD mutation: PPARg1 K132A/R137A, NR concentration 270 nM, RXRa partner concentration 90 nM)
# Procedure, shortened: as §1
# [4] = system: PPARg DBDmut IVT, anti-PPARg (DBD mutation: PPARg1 K132A/R137A, NR concentration 270 nM)
# Procedure, shortened: as §1
# [5] = system: PPARg homodimer (NR concentration 180 nM)
# Procedure, shortened: as §1
# [6] = system: PXR:RXRa (NR concentration 270 nM, RXRa partner concentration 90 nM)
# Procedure, shortened: as §1
# [7] = system: PXR homodimer (NR concentration 270 nM)
# Procedure, shortened: as §1
# [8] = system: RARa:RXR (NR concentration 270 nM, RXRa partner concentration 90 nM)
# Procedure, shortened: as §1
# [9] = system: RARa homodimer (NR concentration 270 nM)
# Procedure, shortened: as §1
# [10] = system: RARb:RXRa (NR concentration 270 nM, RXRa partner concentration 90 nM)
# Procedure, shortened: as §1
# [11] = system: RARb homodimer (NR concentration 270 nM)
# Procedure, shortened: as §1
# [12] = system: RARg:RXRa (NR concentration 270 nM, RXRa partner concentration 90 nM)
# Procedure, shortened: as §1
# [13] = system: RARg homodimer (NR concentration 270 nM)
# Procedure, shortened: as §1
# [14] = system: RXRa DBDmut IVT, anti-RXR (DBD mutation: RXRa K156A/R161A, NR concentration 90 nM)
# Procedure, shortened: as §1
# [15] = system: RXRa homodimer (NR concentration 180 nM)
# Procedure, shortened: as §1
# [16] = system: THRa:RXRa (NR concentration 90 nM, RXRa partner concentration 90 nM)
# Procedure, shortened: as §1
# [17] = system: THRa homodimer (NR concentration 90 nM)
# Procedure, shortened: as §1
# [18] = system: VDR:RXRa (NR concentration 270 nM, RXRa partner concentration 90 nM)
# Procedure, shortened: as §1
# [19] = system: VDR homodimer (NR concentration 270 nM)
# Procedure, shortened: as §1
Sequence,PBM binding z-score [1],PBM binding z-score [2],PBM binding z-score [3],PBM binding z-score [4],PBM binding z-score [5],PBM binding z-score [6],PBM binding z-score [7],PBM binding z-score [8],PBM binding z-score [9],PBM binding z-score [10],PBM binding z-score [11],PBM binding z-score [12],PBM binding z-score [13],PBM binding z-score [14],PBM binding z-score [15],PBM binding z-score [16],PBM binding z-score [17],PBM binding z-score [18],PBM binding z-score [19]
CCGACTGGGGCCTAAGGTTACCATAAGCCAGCCC,-0.456,-0.247,-1.22,-1.84,0.088,0.127,-0.726,0.85,0.205,0.778,1.1,0.451,-0.117,-0.875,0.652,2,1.26,-0.158,0.0794
CTACCAAGGTGAATAAGGTCGTTGATTACTATTC,1.82,2.39,0.0322,-0.387,0.714,2.37,2.32,2.44,0.949,1.71,2.05,1.54,1.21,1.38,1.71,3.6,2.67,5.52,2.68
CCTCGGAGGACAGAGGGTCAGAGCTGTCCGCTTT,-0.421,0.141,-1.61,-1.81,0.33,0.62,-0.49,1.14,-0.305,2.22,2.47,2.45,2.4,-0.382,1.6,1.69,-0.314,0.544,-0.0777
CCTATTGGTTGACCATAAGGGCAACCGAAGCTCG,-1.11,0.135,-0.489,-1.22,0.0166,0.326,-0.293,0.774,-0.166,1.26,1.47,0.997,0.631,-0.724,0.512,1.62,0.504,-0.0561,-0.166
GTACCAAGGGGAATAGGTCGTTGATGAGTAGGCG,-0.45,0.704,-0.174,-0.377,0.85,0.0913,0.00696,0.389,0.37,0.516,0.74,0.528,0.371,-0.365,0.651,0.124,-0.309,0.104,0.49
CAAACTAGGTTAAGGTCAAAGTCGGTTTGTGCCA,7.61,7.5,2.24,3.72,4.36,5.2,3.07,5.71,2.29,4.32,4.49,5.11,4.99,2.74,5.29,4.54,5.29,4.8,4.48
CCTAGCAGGCTAATCTGGGTCACTCAAGGCTTGA,4.46,5.23,0.678,0.0667,0.493,0.328,-0.671,1.34,-0.634,1.07,1.8,0.393,0.769,0.246,0.687,3.19,0.623,0.385,0.114
ATATTTAGGTTACATCCGGGTCATTCAGGCTATG,6.5,6.04,2.49,3.35,3.88,3.75,3.78,4.29,3.08,2.54,3.1,3.51,2.31,1.39,3.32,4.1,3.84,4.13,3.54
CTACCAAGGAGAACAAGGTCGTTGATTACTATTC,0.168,0.269,-0.0895,0.25,0.615,1.23,1.05,1.17,0.421,0.589,1.14,0.413,0.266,1.2,0.732,1.87,1.05,1.56,1.73
GGAACGAGGGCAAAGCTGATAGCATCTGTCGACG,4.19,2.81,0.774,-0.247,0.0511,0.048,-0.0388,0.0386,-0.822,1.99,0.567,1.03,1.5,2.13,0.836,0.546,-0.597,0.367,0.452
ACCGACAGGTGAGTGAAGGTAACTCAGCTGGACG,0.224,0.64,0.0319,-0.41,-0.391,-0.571,-0.481,-0.0449,-0.642,0.605,-0.286,0.0773,0.407,-0.459,0.0984,1.56,-0.918,-0.484,-1
ACTAATAGTTGACTTAGGGCAACCGATACGACGC,0.0501,0.335,0.861,0.863,0.622,0.0101,0.295,0.399,0.56,1.01,0.958,0.412,0.996,0.674,0.408,1.6,0.383,0.357,0.15
ACTAGTAGTTGAGACGAGGGCAACCGATAGGTTG,-0.0209,0.386,-0.147,-0.849,-0.115,1.63,0.115,0.6,0.181,0.978,1.26,0.496,0.837,-0.186,0.422,2.71,-0.0205,0.766,0.686
TCATATAGGTAAATGCTAGGTCAAAGTCCGATCT,4.1,3.27,0.472,1.99,1.7,1.98,1.11,2.7,1.22,1.88,2.75,2.52,1.58,1.72,2,2.96,1.76,2.15,1.35
TTACCAAGGTGAAGGTCATTGATCCCTCTGTAGA,2.03,4.57,1.28,-0.00818,2.06,3.74,0.712,3.95,0.469,3.88,3.83,3.84,3.53,1.15,4.16,3.41,1.74,3.43,2.17
ATCTCTAGGTAAAGATGGTTCAGTGAATGCAAAT,1.87,1.65,0.333,0.863,0.000234,0.269,0.428,0.492,0.88,-0.00416,-0.0603,0.324,0.292,-0.0269,0.0778,0.592,0.0966,0.607,0.095
AGAACGAGGGCAAAGAGTTGATAGCACGGGTGGC,3.36,2.41,0.499,-0.21,0.413,1.77,4.76,0.09,-0.299,2.11,1.12,1.3,1.69,2.57,1.14,0.917,-0.224,4.29,3.05
TCTAGCAGGCCAGAGGGTCAGTCAAGAGGTACGG,0.768,0.496,-0.553,-1.25,0.21,0.465,-0.829,0.985,-0.753,1.77,2.16,1.59,1.82,-0.232,1.43,0.734,-0.934,0.113,-0.429
CCTAGCAGGCCAATCTGGGGCACTCAAGGCTTGA,3.51,3.96,-0.514,-1.4,-0.431,-0.51,-1.01,-0.273,-0.87,0.323,0.233,-0.125,0.0351,-0.585,-0.29,1.65,-0.87,-0.786,-0.374
CCTGTTAGGTCAATGGTCAGCTAAAGCAGCTCGC,3.49,3.13,-0.195,-0.0792,2.54,1.43,0.214,2.39,1.21,4.14,3.5,4.07,4.93,2.35,2.63,3.16,2.18,1.54,0.926
TAGCCTAGGTCAGTGGGCCAGTATAGTACGCATC,2.3,3.72,-0.247,0.15,0.486,0.1,-0.662,0.533,-1.07,3.01,2.1,2.45,3.58,-0.571,1.03,1.29,-0.197,0.148,-0.446
CAAACTAGGTCAAGAGGTCATAGTCCGCTTCCCG,8.3,8.47,3.3,2.09,5.93,5.98,2.28,7.42,2.36,5.19,5.49,7.6,7.08,2.78,7.48,4.35,2.59,5.59,3.82
AGAACGAGGGCAATGAGTTGATAGCCCGGGTGGC,3.22,2.62,0.0916,-0.0623,0.48,1.43,5.33,0.0801,-0.603,2.13,0.793,0.874,1.57,1.84,0.855,0.913,-0.362,4.73,2.96
ATAATGAGGTTAAGATCAGGGAAACAGAATACAT,3.08,3.32,1.83,1.92,1.15,1.31,0.654,2.22,0.709,2.22,0.864,2.47,1.96,1.16,2.68,2.74,1.02,1.6,0.406
TTACCAAGGTGAGCTGAGGTCGTTAATCCAACTC,1.09,1.7,-0.772,-1.04,-0.219,4.5,0.182,1.51,-0.951,1.59,1.49,0.963,0.731,-0.172,1.12,4.42,1.8,3.68,1.33
ATCTCTAGGTAGGACTCAGTTCAGTGAAGAACGC,0.406,0.852,0.763,1.31,0.939,0.751,1.95,0.353,1.12,0.407,0.778,0.159,0.0916,0.747,0.071,0.569,0.909,0.756,1.66
CCGACTGGGGCAAAGGTTCCCATACTCAGTACGA,4.43,4.51,-0.428,-0.816,-0.0222,-0.128,-0.291,0.588,0.117,0.831,0.64,0.839,0.494,-0.0939,0.724,-0.141,-0.168,-0.179,-0.00727

# Reference: the supplement of paper PMC6555819
